# Data: PubChem BioAssay (EPA / NIEHS)
# Records with an inconclusive call do not appear. Activity calls are given as the source filed them. The calls were made as follows: active = hit-call score of the fitted dose curve at least 0.9, where 1 is the maximum; inconclusive = response in the unintended direction; inactive = score below 0.9.
# Read-out: ABC Transporter (ABCB1), ABCB1 (gene 5243)
# Assay: CLD_ABCB1_24hr: CellzDirect (CLD) Gene Expression Assay for ABC Transporter (ABCB1) at 24 hours (AID 2283684);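 as to AC50: potency for increase in ABCB1 mRNA relative to DMSO vehicle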
# Experimental: CLD_24hr is a cell-based, multiplexed-readout assay that uses hepatocyte, a human liver primary cell, with measurements taken at 24 hours after chemical dosing in a 96-well plate.CLD_ABCB1_24hr is one of 16 assay component(s) measured or calculated from the CLD_24hr assay. It is designed to make measurements of mRNA induction, a form of inducible reporter, as detected with chemiluminescence signals by Quantitative Nuclease Protection Assay (qNPA) technology.Data from the assay component CLD_ABCB1_24hr was analyzed at the endpoint, CLD_ABCB1_24hr, in the positive analysis fitting direction relative to DMSO as the negative control and baseline of activity. Using a type of inducible reporter, gain-of-signal activity can be used to understand changes in the reporter gene as they relate to the gene ABCB1. Furthermore, this assay endpoint can be referred to as a primary readout. To generalize the intended target to other relatable targets, this assay endpoint is annotated to the transporter intended target family, where subfamily is ABC transporter.
# Human hepatocyte cultures were treated daily for two consecutive days with fresh dosing solutions containing appropriate concentrations of the 320 ToxCast chemicals (chemical identities were blinded to CellzDirect and other ToxCast collaborators), vehicle control (0.2% DMSO), and positive control inducers as summarized in Table 1. Due to the large number of treatment groups and chemicals examined, the ToxCast chemicals were divided into two groups (spanning two independent cultures of hepatocytes from separate donor preparations (Hu778: ToxCast plates 1 and 2; Hu776: ToxCast plates 3 and 4). Each preparation of human hepatocyte cultures was treated with respective vehicle control, medium only control, set of six positive controls/reference chemicals for the five hepatic receptor pathways, and a subset of eight of the ToxCast chemicals (indoxacarb, pyrithiobac-sodium, norflurazon, cyhalofop-butyl, methomyl, thiram, acetochlor, and propiconazole). These replicate data, coupled with internal replicates designed within the blinded ToxCast chemical library, provided additional data to evaluate interindividual differences between hepatocyte preparations and their potential impact on chemical profiles.Cell morphology and integrity were evaluated using phase-contrast microscopy as an indicator of hepatocyte cell health (Tyson & Green, 1987). Cultures for each treatment group (i.e., media, vehicle [0.2% DMSO], positive control inducers [multiple concentrations], and the ToxCast chemicals [multiple concentrations]) were observed and cell morphology was assessed relative to vehicle control cultures at each harvest time point (0, 6, 24, or 48 h). […] Images were evaluated at the conclusion of the study to assess changes in cell integrity and account for the effects of chemical exposure on uncharacteristic changes in concentration-dependent gene expression profiles. The results from these determinations of apparent cytotoxicity were annotated (yes/no) alongside the corresponding qNPA data for reference.At the conclusion of each treatment period, hepatocyte cultures (96-well) were washed with 1 volume of HBSS, lysed by addition of 25 ul ArrayPlate lysis buffer (HTG, Tucson, AZ), and 70 ul/well of Denaturation Oil, denatured by incubation at 95C for 10 min, and frozen at approximately -70C until analysis by nuclease protection assay (qNPA) (Roberts et al., 2007). For qNPA analysis, cell lysates were thawed at 50C for approximately 30 min, qNPA probes were added, and samples were incubated at 95C for 10 min to begin the detection process by denaturing the target RNA, dissociating the duplexes and secondary structure hybridization. At the conclusion of the hybridization period, S1 nuclease reagent was added to each sample to digest all nonprotected nucleotides at 50C for 60-90 min. […]
Structure (SMILES),outcome,AC50
C#CC(C)(C)NC(=O)c1cc(Cl)cc(Cl)c1,inactive,
COP(=O)(OC)C(O)C(Cl)(Cl)Cl (stereo not given),inactive,
CCCCOC(=O)[C@@H](C)Oc1ccc(Oc2ccc(C#N)cc2F)cc1,inactive,
CCCSP(=O)(OCC)SCCC,inactive,
CCCSP(=O)(OCC)Oc1ccc(Br)cc1Cl (stereo not given),inactive,
CNC(=O)Oc1cccc2c1OC(C)(C)O2,inactive,
COP(=O)(NC(C)=O)SC (stereo not given),inactive,
COP(=O)(OC)SCn1c(=O)oc2cc(Cl)cnc21,inactive,
CC(C)[C@H](C(=O)O[C@H](C#N)c1cccc(Oc2ccccc2)c1)c1ccc(Cl)cc1,inactive,
CCc1cccc(CC)c1N(COC)C(=O)CCl,inactive,
CNC(=O)ON=C(C)SC,inactive,
CCOP(=S)(OCC)Oc1ccc([N+](=O)[O-])cc1,inactive,
CCc1cnc(C2=NC(C)(C(C)C)C(=O)N2)c(C(=O)O)c1 (stereo not given),inactive,
CC1=NNC(=O)N(/N=C/c2cccnc2)C1,inactive,
Cc1nn(-c2cc(NS(C)(=O)=O)c(Cl)cc2Cl)c(=O)n1C(F)F,inactive,
CN(C)C(=O)Nc1cccc(C(F)(F)F)c1,inactive,
N#CSCSC#N,inactive,
C[N+]1(C)CCCCC1,inactive,
CC(C1CC1)C(O)(Cn1cncn1)c1ccc(Cl)cc1 (stereo not given),inactive,
CCc1cccc(C)c1N(C(=O)CCl)C(C)COC (stereo not given),inactive,

Structure (SMILES),outcome,AC50
COc1cccc(C(=O)NN(C(=O)c2cc(C)cc(C)c2)C(C)(C)C)c1C,inactive,
CCOP(=S)(OCC)SCCSCC,inactive,
CSc1nnc(C(C)(C)C)c(=O)n1N,inactive,
FC(F)C(F)(F)OCC(Cn1cncn1)c1ccc(Cl)cc1Cl (stereo not given),inactive,
CCOP(=S)(OCC)OC(Cl)C(Cl)(Cl)Cl (stereo not given),inactive,
Cc1ccn2nc(S(=O)(=O)Nc3c(F)cccc3F)nc2n1,inactive,
COP(=O)(OC)OC(Br)C(Cl)(Cl)Br (stereo not given),inactive,
S=C1NCCN1,inactive,
COc1cc(OC)nc(Sc2cccc(Cl)c2C(=O)O)n1,inactive,
O=C(O)c1cc(Oc2ccc(C(F)(F)F)cc2Cl)ccc1[N+](=O)[O-],inactive,
COc1ccc(C(=CC(=O)N2CCOCC2)c2ccc(Cl)cc2)cc1OC,inactive,
CCOP(=S)(Oc1cnc(C(C)(C)C)nc1)OC(C)C (stereo not given),inactive,
C=C(C)[C@H]1Cc2c(ccc3c2O[C@@H]2COc4cc(OC)c(OC)cc4[C@@H]2C3=O)O1,inactive,
CC1(C(=O)Nc2ccc(O)c(Cl)c2Cl)CCCCC1,inactive,
CSc1nc(NC(C)C)nc(NC(C)C)n1,inactive,
CCCCOC(=O)c1ccccc1C(=O)O,inactive,
CSC1=N[C@@](C)(c2ccccc2)C(=O)N1Nc1ccccc1,inactive,
C#CCC1=C(C)C(OC(=O)C2C(C=C(C)C)C2(C)C)CC1=O (stereo not given),inactive,
CCCCSP(=O)(SCCCC)SCCCC,inactive,
CC(C)N(C(=O)SCC(Cl)=C(Cl)Cl)C(C)C,,35.3 µM (active)
